From PubChem BioAssay (Tox21)
Results filed as inconclusive are left out. Some structures have more than one record in an assay (separate samples or runs), and their calls can disagree. Calls of active or inactive are those of the source. Calls come from the whole dose curve.

Test: qHTS assay to identify small molecule antagonists of the sonic hedgehog signaling (Shh) pathway (AID 1259369); note: nearly all actives have a fitted effect of over 45% in size
Conditions: NIH/3T3 Gli1-Luc reporter, Shh antagonist, luminescence 24 h; series mostly up to 92.4 µM; activity change, negative = inhibition: at the top concentration
Source text: U.S. Tox21 Program National Center for Advancing Translational Sciences [NCATS] NIH Chemical Genomics Center [NCGC] U.S. Environmental Protection Agency [EPA] National Institutes of Environmental Health Sciences [NIEHS] National Toxicology Program [NTP] U.S. Food and Drug Administration [FDA] Tox21 Assay Overview: The sonic hedgehog (Shh) pathway is essential for normal embryonic development. Dysregulation of the Shh pathway can cause severe developmental defects in organs. Therefore chemicals that interfere with the pathway are potential developmental toxicants. A cell line designated 3T3Gli1-Luc (DMB/OARSA/CFSAN/FDA, Laurel, MD), a NIH/3T3 derived clone containing stably integrated Gli1-Luc reporter is used to detect chemical interference of the Shh pathway, by changes in the expression of the firefly Luc gene under the control of the Gli1 transcriptional response element. This cell line was used to screen Tox21 libraries for identifying and prioritizing the potential developmental toxicants that interfere Shh pathway. Conditioned medium-stimulated mode was used to screen for chemicals inhibiting Shh signaling.
Tox21 Assay Protocol Summary: 3T3 Gli1-Luc cells were dispensed at 2,000 per well in 5uL of culture medium into white solid bottom 1536-well plates (Greiner Bio-One, Monroe, NC) using a Multidrop Combi (Thermo Scientific, Waltham, MA) dispenser. The assay plates were incubated at 37 C and 5% CO2 for 4hr, and then 23nL of compounds dissolved in DMSO and positive control were transferred using a Pintool station (Wako, San Diego, CA). The compound transfer was followed by the addition of 1ul conditioned medium or assay buffer using two separate tips of Flying Reagent Dispenser (FRD, Aurora Discovery, San Diego, CA). The assay plates were incubated at 37C and 5% CO2 for 24hr. For luciferase read, 4uL of Amplite Luciferase reporter gene assay reagent (AAT Bioquest, Inc. Sunnyvale, CA) was added to each well of the assay plates using FRD and incubated at room temperature for 30min. The luminescence signal was measured using a ViewLux plate reader (Perkin Elmer, Shelton, CT).
% is set by controls: 0 for no effect and ±100 for the full control effect; potency is the fitted concentration of half-maximal effect.

Compound	activity change, negative = inhibition	Potency
CCC(C)Cl (stereo not given)	19.1% (inactive)	
COc1ccc(C(O)(c2cncnc2)C2CC2)cc1 (stereo not given)	-20.1% (inactive)	
NP(N)(=O)NC(=O)c1ccc(F)cc1	33.6% [at 42.5 µM] (inactive)	
c1ccc2c(c1)-c1cccc3cccc-2c13		inactive
CC(Oc1cc(Cl)c(Cl)cc1Cl)C(=O)O (stereo not given)	5.98% (inactive)	
CC(C)(C)OOC(C)(C)CCC(C)(C)OOC(C)(C)C	39.5% (inactive)	
CN(C)N	0.243% (inactive)	
CCc1cnc(C2=NC(C)(C(C)C)C(=O)N2)c(C(=O)O)c1 (stereo not given)		inactive
CC(C)(C)NCC(O)c1cc(Cl)c(N)c(C(F)(F)F)c1 (stereo not given)	0.239% [at 42.5 µM] (inactive)	
CN1C(=O)CN=C(c2ccccc2)c2cc([N+](=O)[O-])ccc21	-16% [at 42.5 µM] (inactive)	
C=CCc1ccc(OC(=O)Cc2ccccc2)c(OC)c1	19.1% (inactive)	
CCOP(=S)(OCC)SCSc1cc(Cl)ccc1Cl	3.49% (inactive)	
CCCCC(CC)CO[N+](=O)[O-] (stereo not given)	8.46% (inactive)	
N#CC(C#N)=C(C#N)C#N		14.3 µM (active)
O=CC=O	5.98% (inactive)	
O=C(O)c1cc(I)cc(I)c1I	-1.09% (inactive)	
OCC1CO1 (stereo not given)		inactive
CC1(C)[C@H](C(=O)O[C@H](C#N)c2cccc(Oc3ccccc3)c2)[C@@H]1C=C(Br)Br		inactive
CCCCC(CC)COC(=O)c1c(Br)c(Br)c(Br)c(Br)c1C(=O)OCC(CC)CCCC (stereo not given)	-10.2% [at 42.5 µM] (inactive)	
C[Si](Cn1cncn1)(c1ccc(F)cc1)c1ccc(F)cc1		8.92 µM (active)

Compound	activity change, negative = inhibition	Potency
O=C(N/N=C/c1ccc([N+](=O)[O-])o1)c1cc([N+](=O)[O-])cc([N+](=O)[O-])c1O		10.6 µM (active)
CCOc1cccc(C2(N3CCN(c4ccccc4)CC3)CCC(C)CC2)c1 (stereo not given)	13.1% (inactive)	
CCCCCl	9.49% (inactive)	
COP(=O)(OC)OC(Br)C(Cl)(Cl)Br (stereo not given)		12.2 µM (active)
CN(C)c1ccc(N=O)cc1		15.4 µM (active)
CN1CC[C@]23c4c5ccc(O)c4O[C@H]2[C@@H](O)CC[C@H]3[C@H]1C5	-20% (inactive)	
OCCSSCCO	0.892% (inactive)	
CC(Cc1ccccc1)NCc1ccccc1Cl (stereo not given)	2.34% [at 42.5 µM] (inactive)	
CCOP(=S)(OCC)Oc1ccc(S(C)=O)cc1 (stereo not given)	-30.8% (inactive)	
C[N+]1(CCF)[C@@H]2CC[C@H]1CC(OC(=O)C(O)(c1ccccc1)c1ccccc1)C2 (stereo not given in full)	-4.27% [at 42.5 µM] (inactive)	
CCCN(CCC)c1c([N+](=O)[O-])cc(C(C)C)cc1[N+](=O)[O-]	-0.58% (inactive)	
O=C(O)C(F)(F)C(F)(F)C(F)(F)C(F)(F)C(F)(F)F	0% (inactive)	
OCCCl	19.1% (inactive)	
OC[P+](CO)(CO)CO		31 µM (active) and inactive
CCOC(=O)c1cncn1C(C)c1ccccc1 (stereo not given)	-5.19% [at 42.5 µM] (inactive)	
COc1ccc(C(=O)c2c(C)n(CCN3CCOCC3)c3ccccc23)cc1	-12.5% [at 42.5 µM] (inactive)	
CC(=O)OC(c1ccccc1)C(Cl)(Cl)Cl (stereo not given)	8.35% (inactive)	
COc1cc(CC#N)cc(OC)c1OC	11.8% [at 42.5 µM] (inactive)	
CC(C)(C)CC(C)(C)c1ccc(O)cc1		15.4 µM (active)
Nc1cc(Cl)cc(C(=O)O)c1Cl		inactive
